Source: PubChem
aSyn yeast inh – alpha-synuclein toxicity inhibition in yeast | Potency, µM (series often up to 46.1 µM), for inactives: at the top dose growth rescue (activation), hits mostly activators | 370,000 compounds, 0.14% hits | Yeast expressing alpha-synuclein, growth rescue, BacTiter-Glo, 24 h; also: % of control where 0% means no effect; nearly all actives have a fitted effect of over 65% in size
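Galactose-induced alpha-syn yeast (OD600=0.02, raffinose-pregrown) + pinned cpd, 24 hr, 30 deg C; growth by BacTiter-Glo luminescence. Growth restoration scores as activation.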
FUS yeast rescue – rescues growth of FUS-expressing yeast. S. cerevisiae FUS-expressing, growth rescue, OD600, 24 h. Potency, µM (doses to about 76.6 µM), usual class: activators. 390,000 compounds, 0.24% hits;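 also: plate controls were DMSO vehicle for no effect and reference control for full effect; nearly all actives have a fitted effect of over 55% in size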
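Absorbance at 600 nm, taken 24hr after compound addition, measured rescue of FUS-yeast growth at 30C. Induction used 2% galactose with seeding at OD 0.005. Controls: CP55940 from 92uM final, DMSO only.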
Abeta rescue – compounds reversing amyloid beta toxicity in yeast; 410,000 compounds, 0.063% hits; Potency, µM (titrated, usually from 46.1 µM), most hits filed as activators; AID 1347071; yeast expressing A-beta42, growth rescue, OD600, 48 h; response scale: 0% DMSO, 100% iron-clioquinol control; also: nearly all actives have a fitted effect of over 55% in size
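Yeast A-beta toxicity model in growth medium with pinned compounds, 48 h at 30 C; growth read as absorbance at 600 nm. Normalized to FeCl3/clioquinol equimolar mix (positive) and DMSO (negative).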
TDP43 rescue – TDP-43 toxicity inhibition in yeast. TDP-43 expressing yeast growth rescue, BacTiter-Glo, 24 h. Potency, µM (highest dose often 46.1 µM), inactives show at the top dose growth rescue (activation), most hits filed as activators. 410,000 compounds, 1.8% hits; also: % of control where 0% means no effect; nearly all actives have a fitted effect of over 50% in size
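Galactose-induced TDP-43 yeast, OD600=0.02, compound pinned; 24 hr, 30 deg C; BacTiter-Glo luminescence for growth. Inhibitors of TDP-43 toxicity read as activators.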
* = called active by the depositor; i = inactive; ? = inconclusive; / = no result shown. Only some compounds are listed: those with a hit (about 2.1% of all), similar ones and a draw of the others. Calls follow the shape of the dose curve; as a rule, active = well fitted curve in the direction sought with a large enough effect; inconclusive = small, poorly fitted or top-dose-only effect, or another doubt; inactive = no such curve, though single readings can be large; an effect the other way counts as inactive or inconclusive. Potency is read from the fitted curve at half-maximal effect.

SMILES	aSyn yeast inh	FUS yeast rescue	Abeta rescue	TDP43 rescue
OCCN(Cc1ccccn1)Cc1ccccn1	-4.3%	i	i	-4.0%
COc1cccc(N2CCN(C(=O)C3CCN(S(=O)(=O)c4cccc5nonc45)CC3)CC2)c1	/	?	i	19.6%
Cc1ccc(C(=O)NC2CCCc3ccccc32)cc1[N+](=O)[O-] (stereo not drawn)	7.4%	i	i	10µM*
CN1OC[C@@H]2CN(C(=S)NCCc3ccccc3)[C@H](c3ccccc3Br)C[C@@H]21	0.3%	i	i	12.6µM*
CC(C)(C)c1ccc(C(=O)O/N=C(\N)c2ccccc2)cc1	-48.8%	i	i	3.16µM*
Cc1ccc(C(=O)Nc2nc(-c3ccccn3)cs2)cc1S(=O)(=O)N1CCOCC1	12.6µM*	i	i	?
COc1ccc2cc(C(=O)NCc3ccc4c(c3)CCN4C(=O)c3ccc(F)cc3)[nH]c2c1	/	i	i	15.8µM*
COc1ccc(-c2nc(CSCC(=O)N3CCN(c4ccccc4)CC3)c(C)o2)cc1	/	i	i	0.0%
CCOC(=O)N1CCN(c2ncc3c(n2)CC(c2ccc(Cl)cc2)CC3=O)CC1 (stereo not drawn)	2.4%	i	i	12.6µM*
Cc1ccc2c(c1)-c1c(cnn1CC(=O)N(Cc1ccco1)C1CCCCC1)CO2	14.7%	i	i	35.5µM*
CCN1CCOC(=O)C1CC(=O)Nc1cccc(OC)c1 (stereo not drawn)	/	i	i	?
Cc1cccc(-n2c3nc(=O)n(C)c(=O)c-3cc3c(Cl)cccc32)c1C	/	i	i	6.6%
Cc1ccc(CNC(=O)Cn2c(=O)cc(-c3ccccc3)c3c(C)nn(C)c32)cc1	/	i	i	22.4µM*
COc1cc(OC)c(OC)cc1/C=C/c1nc2cc3ccccc3cc2c(=O)n1-c1ccc(F)cc1F	/	i	i	29.1%
O=C(CC1C(=O)OCCN1Cc1ccccc1)Nc1cccc(Cl)c1 (stereo not drawn)	/	i	i	17.8µM*
O=C(NCc1ccccc1)c1ccc(-c2ccc(F)c(F)c2)c2ccoc12	-0.9%	i	i	-7.9%
Nc1ccc(CNC(=O)OCC2c3ccccc3-c3ccccc32)cc1	8.2%	?	i	14.1µM*
COc1ccc(-c2csc(C(NC(C)=O)c3ccc(F)c(F)c3)n2)cn1 (stereo not drawn)	11.5%	i	i	35.5µM*
COc1ccccc1-c1noc(-c2cccnc2)n1	4.0%	i	i	11.2µM*
COC(=O)c1sccc1NC(=O)c1ccccc1[N+](=O)[O-]	1.4%	/	i	?
CC(C)CCNC(=O)c1onc(CSc2ccccc2)c1C(=O)NCCC(C)C	2.1%	i	i	-15.6%
Cc1cc(C)c2nc(NNC(=O)c3ccc(S(=O)(=O)N4CCCCC4)cc3)sc2c1	-0.8%	?	i	6.31µM*
COc1ccc(Nc2ccc([N+](=O)[O-])cc2[N+](=O)[O-])cc1	5.7%	i	i	27.2%
CC(C)c1ccc2nc(NC(=O)C3CC3)sc2c1	-14.9%	i	i	22.4µM*
S=C(c1cccs1)N1CCN(c2ccccc2)CC1	8.9%	/	i	17.8µM*
SMILES	aSyn yeast inh	FUS yeast rescue	Abeta rescue	TDP43 rescue
CCn1c(=S)[nH]c2c(=O)n(C)c(=O)n(C)c21	-7.2%	i	i	-13.7%
COc1ccc(CC(=O)Nc2cccc(SC)c2)cc1	0.1%	/	i	12.6µM*
OC(c1ccccc1)c1nc(-c2cc(F)cc(F)c2)cs1 (stereo not drawn)	18.2%	i	i	?
O=C(Nc1nc2ccc(F)cc2s1)c1ccccn1	11.2µM*	i	?	-16.4%
Cn1c(SCc2nc(-c3ccc(Cl)cc3)no2)nnc1-c1ccco1	5.2%	i	i	12.6µM*
Cc1ccc(CSCCNC(=O)C2CCN(S(=O)(=O)Cc3ccccc3)CC2)cc1	/	i	i	5.7%
Cc1ccnc2cc(Cl)c(Cl)cc12	3.9%	/	/	/
Cc1ccccc1-c1noc(CSc2nnc(Cc3ccccc3)n2-c2ccc(F)cc2)n1	/	?	i	0.0%
COc1ccccc1NC(=O)N(CCN1CCCC1)Cc1cc2cc(C)ccc2[nH]c1=O	1.4%	i	i	-19.0%
Cc1ccc(CNS(=O)(=O)c2ccc(Cl)s2)cc1	9.1%	i	i	12.6µM*
CC1CCc2sc(C(=O)N(C)CC(=O)Nc3ccc(N4CCOCC4)cc3)cc2C1 (stereo not drawn)	3.5%	i	i	-6.9%
